An excerpt weighted towards active compounds, which were near 1.7% of everything screened.
V-ATPase pH = alters yeast V-ATPase proton transport; 350,000 compounds, 0.37% hits; S. cerevisiae, pHLuorin cytosolic pH fluorescence; AID 504577; response, % at 10 µM; in the data active means response mostly above about 7.3%, no sharp cut-off; inactive means mostly below about 5.4%; further: actives read high
beta cell repl = induces beta-cell replication in MIN6 cells | MIN6 cells proliferation, ATPlite luminescence, 48 h; cells starved in 0.2% serum; 100% = growth in 10% serum | proliferation, % at 10 µM | 330,000 compounds, 0.29% hits | AID 2380;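 active means compounds whose signal lies at least 3.5 SD above the mean of all wells on their plate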
MOR-DOR inv ag = inverse agonist of human OPRM1-OPRD1 heterodimerization; 340,000 compounds, 0.21% hits; P35372+P41143; inhibition, % at 9.3 µM; cell-based MOR-DOR heterodimer luminescence, inverse agonism; in the data active means inhibition above about 22%, passing the limit was not always enough
HTR5A ag ctr = HTR5A agonism, opioid heterodimer counter-screen | activation, % at 9.3 µM | P47898 | 340,000 compounds, 0.61% hits | HTR5A agonist assay, luminescence, cell-based; in the data active means activation mostly above about 9.5%, no sharp cut-off; inactive means mostly below about 7.6%
Target sequence (P47898 whole entry, looked up): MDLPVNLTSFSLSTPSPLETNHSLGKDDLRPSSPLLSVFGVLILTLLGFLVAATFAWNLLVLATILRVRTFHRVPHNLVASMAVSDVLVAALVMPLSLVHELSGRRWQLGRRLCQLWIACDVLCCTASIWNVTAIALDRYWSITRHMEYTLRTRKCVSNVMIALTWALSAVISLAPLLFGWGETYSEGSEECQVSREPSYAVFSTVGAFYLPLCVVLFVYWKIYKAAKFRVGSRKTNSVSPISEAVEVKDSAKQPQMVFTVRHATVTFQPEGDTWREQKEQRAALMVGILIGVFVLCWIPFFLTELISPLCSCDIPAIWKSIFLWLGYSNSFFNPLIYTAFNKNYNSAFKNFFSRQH
MOR-DOR ag = OPRM1-OPRD1 heterodimerization agonism. P35372+P41143. cells, luminescence. activation, % at 9.3 µM. 340,000 compounds, 0.3% hits. AID 504326; in the data active means activation above about 18%
HTR5A inv ctr = HTR5A inverse agonism, opioid heterodimer counter-screen; P47898; HTR5A cell line, luminescence; inhibition, % at 9.3 µM; 340,000 compounds, 0.083% hits; AID 504634; in the data active means inhibition mostly above about 23%, no sharp cut-off; inactive means mostly below about 18%
MOR-DOR inv conf = OPRM1-OPRD1 heterodimer inverse agonism, confirmation; inhibition, % at 9.3 µM; shares compounds with MOR-DOR inv ag; AID 504900; 580 compounds, 20% hits; cells expressing OPRM1/OPRD1 heterodimer, luminescence; in the data active means inhibition above about 32%
HTR5A inv ctr2 = HTR5A inverse agonism, opioid heterodimer counter-screen; shares compounds with MOR-DOR inv ag; HTR5A-expressing cells, luminescence; inhibition, % at 9.3 µM; 580 tested, under 10 active; call rule not given here
Of the large screens only hits and unclear results are named; the others gave an inactive call (follow-up assays come after a bar, where shown).

O=C(CN1C(=O)C(=O)c2ccccc21)c1ccc(Cl)cc1	MOR-DOR inv ag 46 | MOR-DOR inv conf inactive | HTR5A inv ctr2 inactive
O=C(c1ccco1)N1CC2(CC(c3ccc(Cl)cc3)=NO2)CN1Cc1ccc(Br)cc1 (stereo not drawn)	none (no result: beta cell repl, MOR-DOR inv ag, HTR5A ag ctr, MOR-DOR ag, HTR5A inv ctr)
C=CCn1c(=O)c2c(nc3n2CC(C)CN3c2cccc(OC)c2)n(C)c1=O (stereo not drawn)	MOR-DOR inv ag 36 | MOR-DOR inv conf inactive | HTR5A inv ctr2 inactive
CCOC(=O)C1(CCOc2ccccc2)CCN(Cc2ccc(OCC)c(CO)c2)CC1	none (no result: beta cell repl)
CC1CN(c2ccccc2)NC1=O (stereo not drawn)	MOR-DOR inv ag 48 | MOR-DOR inv conf inactive | HTR5A inv ctr2 inactive
CCc1cccc2c1NC(=O)C2=O	MOR-DOR inv ag 60.9 (no result: beta cell repl) | MOR-DOR inv conf inactive | HTR5A inv ctr2 inactive
Cc1ccc(-n2c(-c3ccccc3)c[nH]c2=S)cc1	none
CN(C)CCCN(C(=O)c1ccc(S(=O)(=O)N(C)C2CCCCC2)cc1)c1nc2ccc(Br)cc2s1	none
COC(=O)CCC/C=C1/SCC(NC(=O)c2ccccc2)C1=O (stereo not drawn)	MOR-DOR inv ag 33 | MOR-DOR inv conf inactive | HTR5A inv ctr2 inactive
Cc1ccc2cc(C=O)c(N3CCOCC3)nc2c1C	MOR-DOR inv ag 36 | MOR-DOR inv conf inactive | HTR5A inv ctr2 inactive
O=S(=O)(NCC1CCC(NS(=O)(=O)c2c(F)cccc2F)CC1)c1ccc2c(c1)OCCO2 (stereo not drawn)	none
Cc1nn(-c2ccc(F)cc2)c(Cl)c1/C=C/C(=O)N1CCNC(=O)C1	none
CC(=O)OCC1(C)CN(c2ccccc2)NC1=O (stereo not drawn)	MOR-DOR inv ag 42 | MOR-DOR inv conf inactive | HTR5A inv ctr2 inactive
CCOC(=O)c1c(N)sc2c1CCC(C)C2 (stereo not drawn)	none
CN(C1=C(NC(=O)c2ccc(Cl)cc2)C(=O)c2ccccc2C1=O)c1ccccc1	MOR-DOR inv ag 39 | MOR-DOR inv conf inactive | HTR5A inv ctr2 inactive
Cc1cccc(C)c1OCC(=O)NNC(=S)NC(=O)C1CC1	MOR-DOR inv ag 36 | MOR-DOR inv conf inactive | HTR5A inv ctr2 inactive
COc1ccc(Cl)cc1Nc1nc(C)nc2c1nnn2Cc1ccccc1	none
Cn1ccnc1C(=O)c1cccc(Br)c1	none
O=C(CN1C(=O)c2ccccc2C1=O)NCC(=O)OCC(=O)c1cccc([N+](=O)[O-])c1	MOR-DOR inv ag 72.7 | MOR-DOR inv conf 45.2 | HTR5A inv ctr2 inactive
c1ccc(CNc2ncnc3scc(-c4cccs4)c23)nc1	none
NNC(=O)c1ccc(CSc2nc3ccccc3s2)cc1	none
CCc1ccc(NC(=O)c2ccc3c(c2)CCN3S(C)(=O)=O)cc1	none (no result: beta cell repl, MOR-DOR inv ag, HTR5A ag ctr, MOR-DOR ag, HTR5A inv ctr)
CCCc1ccc(C(=O)NNc2ccc(F)cc2)cc1	MOR-DOR inv ag 44 | MOR-DOR inv conf inactive | HTR5A inv ctr2 inactive
O=C(O)C1CCCCC1C(=O)NCCCCc1ccccc1 (stereo not drawn)	none
CC(=O)OCC1(C)CN(c2ccccc2)N(C(=O)c2ccc(C(C)(C)C)cc2)C1=O (stereo not drawn)	MOR-DOR inv ag 23 (no result: beta cell repl) | MOR-DOR inv conf inactive | HTR5A inv ctr2 inactive
OCCN(CCO)c1ccc(C(c2ccc(Cl)cc2)c2ccc(N(CCO)CCO)cc2Cl)c(Cl)c1	none
CCOC(=O)c1c(-c2ccc(C)cc2)csc1NC(=S)NC(=O)c1ccccc1	none
CC(=O)c1ccc(NC(=O)CCC(=O)OCC(=O)c2cccc([N+](=O)[O-])c2)cc1	MOR-DOR inv ag 61 | MOR-DOR inv conf 51 | HTR5A inv ctr2 inactive
O=C(N/N=C/c1sc(N2CCOCC2)nc1-c1ccccc1)c1ccc(O)cc1	none
Cc1ccc2c(c1)C(=O)C(=O)N2CCCOc1ccccc1	none
O=C1C(=O)N(CCS(=O)(=O)c2ccccc2)c2ccc(F)cc21	MOR-DOR inv ag 53 | MOR-DOR inv conf inactive | HTR5A inv ctr2 inactive
Cn1c(SSc2ccc(-c3cccnc3)n2C)ccc1-c1cccnc1	MOR-DOR inv ag 41 (no result: beta cell repl) | MOR-DOR inv conf inactive | HTR5A inv ctr2 inactive
Cc1ccc(C)c(N2CCN(C(=O)CCCOc3cc(=O)n(C)c4ccccc34)CC2)c1	none
O=C(CCc1ccccc1)OCC(=O)c1cccc([N+](=O)[O-])c1	MOR-DOR inv ag 54.3 | MOR-DOR inv conf 31.2 | HTR5A inv ctr2 inactive
Cc1ccc2c(c1)C(=O)C(=O)N2Cc1ccccc1	MOR-DOR inv ag 38 | MOR-DOR inv conf inactive | HTR5A inv ctr2 inactive
O=C(NCc1n[nH]c(=S)n1-c1ccc(Cl)c(Cl)c1)c1ccc(S(=O)(=O)N2CCOCC2)cc1	none
COc1ccccc1CNC(=O)CCS(=O)(=O)c1ccc2c(c1)CCCN2C(C)=O	none
CCS(=O)(=O)N1CCC(C(=O)OCC(=O)c2ccc(Br)cc2)CC1	MOR-DOR inv ag 35 | MOR-DOR inv conf inactive | HTR5A inv ctr2 inactive
Cc1nn(-c2ccccc2)c(Cl)c1/C=N/NC(=O)c1[nH]ncc1Br	none
Cc1ccc(NNC(=O)c2ccno2)cc1C	MOR-DOR inv ag 60.9 | MOR-DOR inv conf inactive | HTR5A inv ctr2 inactive
CCOCCCNC(=S)NNC(=O)CCn1nc(C)c(Br)c1C	MOR-DOR inv ag 45 | MOR-DOR inv conf inactive | HTR5A inv ctr2 inactive
CN1C(=O)C(O)(C2COC(C)(C)CC2=O)c2ccccc21 (stereo not drawn)	MOR-DOR inv ag 32 | MOR-DOR inv conf inactive | HTR5A inv ctr2 inactive
ON1C(c2ccccc2C(F)(F)F)N(O)[C@H]2CCCC[C@H]21 (stereo partly drawn)	MOR-DOR inv ag 41 | MOR-DOR inv conf inactive | HTR5A inv ctr2 inactive
CCCc1ccc(C(=O)NNC(=O)c2ccc(Br)cc2)cc1	none
O=C(NN=Cc1c[nH]c2ccccc12)NN=Cc1c[nH]c2ccccc12	none (no result: beta cell repl, MOR-DOR inv ag, HTR5A ag ctr, MOR-DOR ag, HTR5A inv ctr)
COc1ccccc1N1CCN(C(=O)c2ccc3c(Cl)c4c(nc3c2)CCCC4)CC1	none
O=C(/C=C/c1cn(-c2ccccc2)nc1-c1cccnc1)c1ccco1	none
Cc1ccc(C(=O)COC(=O)CCC(=O)Nc2ccccc2Cl)cc1[N+](=O)[O-]	MOR-DOR inv ag 45 | MOR-DOR inv conf inactive | HTR5A inv ctr2 inactive
CCOC(=O)c1c(C)oc2c1c(C(c1ccccc1)N1CCOCC1)c(O)c1ccccc12 (stereo not drawn)	none
O=C(NC1CCCC1)C(c1ccncc1)N(C(=O)c1csnn1)c1cccc(Cl)c1 (stereo not drawn)	none
O=C1C(=O)N(CNc2ccccn2)c2ccccc21	MOR-DOR inv ag 84 | MOR-DOR inv conf 68 | HTR5A inv ctr2 inactive
CC(Oc1ccc(Br)cc1)C(=O)Nc1ccc(S(=O)(=O)N(C)C2CCN(C)CC2)cc1 (stereo not drawn)	none
CCN(c1ccccc1)S(=O)(=O)c1ccc2c(c1)N(C(C)=O)CCO2	none
Cn1cc(/C=C2\SC(=O)NC2=S)c2ccccc21	MOR-DOR inv ag 28 | MOR-DOR inv conf inactive | HTR5A inv ctr2 inactive
Cc1ccc2c(c1)C(=O)C(=O)N2Cc1ccc(F)cc1	MOR-DOR inv ag 39 | MOR-DOR inv conf inactive | HTR5A inv ctr2 inactive

Compound activity (PubChem BioAssay)
